Measured values taken from PubChem BioAssay AID504558 (Broad Institute, 2011).
Screen size: about 350,000 compounds; about 2,400 (0.69%) were called active. Rule as the data show it: active = inhibition above about 41%; inconclusive = no clear call, values can overlap the other calls; inactive = below that. Only a selection was taken, and actives are over-represented in it overall.

Test: EBV LMP1-driven NF-kappaB luciferase reporter inhibitors, primary screen, cell-based, luminescence, single point (AID 504558);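 also: 0% = neutral control wells and 100% = reference inhibitor control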
Conditions: LMP1-induced NF-kappaB luciferase reporter cells, at 12.5 µM, stronger effect = higher value

| SMILES | inhibition |
| --- | --- |
| Cc1ccc(C(=O)NC(C)C(c2cccs2)N2CCOCC2)cc1C (stereo not drawn) | 3.97% (inactive) |
| NC(N)=Nc1nc(-c2ccccc2)c2cc(Cl)ccc2n1 | -32.8% (inactive) |
| O=C(CSc1ccc(-c2ccco2)nn1)NCc1ccc2c(c1)OCO2 | -3.64% (inactive) |
| COc1ccc(CC(=O)Nc2sc(Cc3ccccc3)c(C)c2C(N)=O)cc1 | 0.44% (inactive) |
| C[C@H]1CN([C@@H](C)CO)C(=O)c2cc(C3=CCCCC3)cnc2O[C@@H]1CN(C)C(=O)Cc1ccccc1 | 5.28% (inactive) |
| O=C(OCc1cn([C@@H]2C[C@H](c3ccc(Cl)cc3)N(Cc3cccs3)C[C@H]2O)nn1)c1ccccc1 | 3.08% (inactive) |
| COc1ccc(C(=O)OCC(=O)c2cc(C)n(CC3CCCO3)c2C)cc1[N+](=O)[O-] (stereo not drawn) | 12.7% (inactive) |
| COc1ccc(CCNC(=O)C2CCCN2C(=O)Nc2ccccc2)cc1OC (stereo not drawn) | -0.848% (inactive) |
| CC1CCCC(NC(=O)COC(=O)c2ccccc2C(=O)N(C)C2CCCCC2)C1C (stereo not drawn) | -11.2% (inactive) |
| CCCCCCn1c(=O)n2n(c1=O)C[C@]1(OC(=O)NCc3ccc(OC)c(OC)c3)CN(S(=O)(=O)c3ccc(C)cc3)C[C@]1(O)C2 | -11.4% (inactive) |
| Nc1cc(=O)c2[nH]cnc2[nH]1 | 5.05% (inactive) |
| COCCCn1c(=O)/c(=C/c2ccccc2OC(C)C)s/c1=C(\C#N)C(=O)Nc1ccc(C(=O)O)cc1 | 4.37% (inactive) |
| C[C@H]1CN([C@@H](C)CO)C(=O)CCCn2cc(nn2)CO[C@@H]1CN(C)S(=O)(=O)c1ccccc1C#N | 6.79% (inactive) |
| COc1ccc(NC2CCCN(C(=O)c3ccccc3-c3ncc[nH]3)C2)cc1 (stereo not drawn) | 1.54% (inactive) |
| Cc1ccc(-c2ccc(CN3C(C)C(=O)N(Cc4cn(CCC5OCCCO5)nn4)CCS3(=O)=O)cc2)cc1 (stereo not drawn) | 3.6% (inactive) |
| Nc1nc(SCc2ccc([N+](=O)[O-])cc2)c2ncn(C3OC(CO)C(O)C3O)c2n1 (stereo not drawn) | -5.79% (inactive) |
| C[C@H](O)[C@@H]1C(=O)N2CCc3c([nH]c4ccccc34)[C@@H]2C[C@@H]1N(C)C(=O)Nc1ccc(F)cc1 | 3.72% (inactive) |
| CCC(C)NC(=O)C1c2ccccc2C(=O)N1Cc1ccccc1 (stereo not drawn) | 30.9% (inactive) |
| COc1ccc(CS(=O)/C(Cl)=C(/Cl)C(=O)Nc2ccc(OC)nc2)cc1 (stereo not drawn) | 85% (active) |
| O=c1[nH]c2ccccc2n1C1CCN(CCOc2ccccc2)CC1 | 5.46% (inactive) |
| COc1ccc(CCN=C2SCC(=O)N2Cc2ccccc2)cc1OC | 6.74% (inactive) |

| SMILES | inhibition |
| --- | --- |
| Cc1cc2cc3n(c2nn1)N=C(Cl)CC3 | 3.98% (inactive) |
| Cc1nonc1C(=O)N/N=C/c1ccc(O)cc1 | -10.7% (inactive) |
| CCOC(=O)C1CCN(C(=O)c2ccc3c(=O)n4nc(Nc5ccccc5CC)sc4nc3c2)CC1 | 0.7% (inactive) |
| Cc1cc2ccccc2n1CCNC(=O)COc1ccc2ccccc2c1 | 52.5% (active) |
| Cc1ccc(OCCCC(=O)Nc2ccc3c(c2)OCCO3)cc1 | 8.28% (inactive) |
| COc1ccc(CCNC(=O)CN(c2ccccc2)S(=O)(=O)c2ccccc2)cc1 | -10.2% (inactive) |
| CCOc1ccc(NC(=S)N2CCC(NC(=O)c3ccccc3)CC2)cc1 | 0.728% (inactive) |
| CC(OC(=O)c1ccc(Cl)cc1O)C(=O)NCCC1=CCCCC1 (stereo not drawn) | -1.59% (inactive) |
| O=C(O)c1cc([N+](=O)[O-])c(Nc2cccc3ccccc23)c([N+](=O)[O-])c1 | 1% (inactive) |
| C(=N\Nc1ccc2ccccc2n1)/c1ccc2c(c1)OCO2 | 43.9% (active) |
| C[C@@H]1CN([C@@H](C)CO)C(=O)c2cc(Br)cnc2O[C@H]1CN(C)Cc1ccc(-c2ccccc2)cc1 | -10.5% (inactive) |
| CC(C)C1CCN(C(=O)C2CCC(=O)N(C3CCCCCC3)C2)CC1 (stereo not drawn) | -25.4% (inactive) |
| CCOc1ccc(S(=O)(=O)N2CCN(C(=S)NCC3CCCO3)CC2)cc1 (stereo not drawn) | -0.069% (inactive) |
| C=C(C)C(=O)O[C@H]1C/C(C)=C\C(=O)/C=C(\C)[C@H](O)[C@@H]2OC(=O)C(=C)[C@@H]21 | 88.8% (active) |
| CS(=O)(=O)N1CCN(C(=O)c2cc3ccccc3oc2=O)CC1 | 9.53% (inactive) |
| CC(=NNC(N)=O)C1CC2CCC1CC2 (stereo not drawn) | 4.52% (inactive) |
| C[C@@H]1C[C@@H]2O[C@H]2/C=C\C=C\C(=O)Cc2c(Cl)c(O)cc(O)c2C(=O)O1 | 80% (active) |
| CCc1nnc(NC(=O)c2cc(S(=O)(=O)N3CCCCC3)ccc2C)s1 | 2.74% (inactive) |
| Cc1nc2ccccc2nc1CC(O)(c1ccccc1)c1ccccc1 | -2.04% (inactive) |
| COc1ccc(C(=O)Nc2ccccc2C(=O)N/N=C/c2ccc(O)c(OC)c2)cc1 | 66.5% (active) |
| COc1ccc(NC(=O)CN(C)C(=O)c2cc(C)oc2C)cc1 | -4.83% (inactive) |

| SMILES | inhibition |
| --- | --- |
| COc1cccc(/C=C/c2ccc3ccccc3n2)c1OC(C)=O | 56.9% (active) |
| COc1ccc(C2=NOC(COC(=O)c3ccc4ccccc4n3)C2)cc1 (stereo not drawn) | 3.2% (inactive) |
| C[C@H]1CN([C@@H](C)CO)C(=O)CCCn2nncc2CO[C@@H]1CN(C)Cc1ccc(Oc2ccccc2)cc1 | 8.56% (inactive) |
| O=C(c1ccc2nc(N3CCOCC3)sc2c1)N1CCN(c2ccc(Cl)cc2)CC1 | 3.45% (inactive) |
| CC1=C(C(=O)N(C)C)CC(CC(=O)NCCN2CCOCC2)C(=O)N1Cc1ccccc1 (stereo not drawn) | -6.42% (inactive) |
| O=C(/C=C\c1ccc2c(c1)OCO2)NC1(C(=O)Nc2ccc3c(c2)OCCO3)CCCCC1 | -3.03% (inactive) |
| c1ccc(CNCc2ccc(CNCc3ccccc3)cc2)cc1 | -5.41% (inactive) |
| O=C(COC(=O)/C=C/c1ccc(Cl)cc1)NC1CCS(=O)(=O)C1 (stereo not drawn) | -1.97% (inactive) |
| CC1CCN(c2ccc3c(c2)S(=O)(=O)c2cc(C(=O)O)ccc2C3=O)CC1 | -11.1% (inactive) |
| CCCCN(C(C)=O)c1ccc2c(c1)C1CC2CCN1Cc1ccccc1 (stereo not drawn) | 2.88% (inactive) |
| O=C(Cc1ccccc1)N1N=C(c2ccncc2)CC1(O)C(F)(F)F (stereo not drawn) | 4.93% (inactive) |
| O=C(NCc1nnnn1-c1ccc(Cl)cc1)c1ccc2c(c1)OCO2 | -8.64% (inactive) |
| Cc1cc(-n2nc(C)cc2C)n2ncc(-c3ccccc3)c2n1 | -21% (inactive) |
| Cc1ccc(NC(=O)Cn2sc3ccccc3c2=O)cc1 | 0.665% (inactive) |
| Oc1c(CN2CCCC2)cc(COCc2ccccc2)c2cccnc12 | 69% (active) |
| C[C@@H]1CN([C@@H](C)CO)C(=O)c2cc(Br)cnc2O[C@@H]1CN(C)C(=O)C1CCCCC1 | -0.141% (inactive) |
| Cc1ccccc1-c1ccc2c(c1)O[C@@H](CN(C)Cc1ccc(C(=O)O)cc1)[C@@H](C)CN([C@H](C)CO)S2(=O)=O | 1.79% (inactive) |
| CCOc1ccc(-c2cc(C(=O)N/N=C/c3ccc(O)cc3)c3ccccc3n2)cc1 | 58.2% (active) |
| COc1ccc(C(CNC(=O)c2ccc(OCc3cscn3)cc2)N2CCCC2)cc1 (stereo not drawn) | -12% (inactive) |
| O=C(c1cccs1)N1C[C@H](n2cc(C3CC3)nn2)[C@@H](O)C[C@@H]1c1ccccc1 | 5.6% (inactive) |
| CC1(C2CC2)NC(=O)N(CC(=O)N2CCN(c3ccccc3F)CC2)C1=O (stereo not drawn) | -9.22% (inactive) |

| SMILES | inhibition |
| --- | --- |
| O=C1c2ccccc2C(O)N1Cc1ccccc1Cl (stereo not drawn) | -5.54% (inactive) |
| CCCCCCN1C[C@H](O)[C@@H](n2cc(C3CC3)nn2)C[C@@H]1c1ccc(Cl)cc1 | -2.06% (inactive) |
| COc1cccc2cc(C(=O)N3CCN(C(=O)c4ccccc4)CC3)c(=O)oc12 | -0.766% (inactive) |
| O=C1CCC(=O)N1CCC(=O)N(C(=O)NC1CCCCC1)C1CCCCC1 | -0.58% (inactive) |
| COc1ccc(C(=O)/C=C/Nc2ccccn2)cc1 | 67% (active) |
| O=C(C1=C[C@H](c2coc3ccccc3c2=O)C[C@H](OCc2ccc(CO)cc2)O1)N1CCOCC1 | -1.64% (inactive) |
| CC[C@H]1CN2CCc3cc(OC)c(OC)cc3[C@@H]2C[C@@H]1C[C@H]1NCCc2cc(OC)c(OC)cc21 | 89.9% (active) |
| COc1ccc(C(=O)NC2CCCc3c2cnn3-c2cccc(C)c2C)c(OC)n1 (stereo not drawn) | 47.8% (active) |
| COc1ccc(C(=O)OCC(=O)Nc2cc(C)on2)cc1F | -6.31% (inactive) |
| COc1ccc(OC)c(C(=O)NC2CCCc3c2cnn3-c2cc(C)cc(C)c2)c1 (stereo not drawn) | -16.3% (inactive) |
| O=C(COc1ccc(S(=O)(=O)N2CCCC2)cc1[N+](=O)[O-])N1CCCCC1 | -1.43% (inactive) |
| CC(C)=CCc1ccc(O)c(=O)cc1C(C)C | 52.9% (active) |
| C[C@H]1CN([C@@H](C)CO)C(=O)CCCn2cc(nn2)CO[C@@H]1CN(C)S(=O)(=O)c1ccc(-n2cccn2)cc1 | 4.52% (inactive) |
| CC(C)CCNC(=O)CC1C(=O)N(Cc2ccccc2)C(C)c2nc3ccccc3n21 (stereo not drawn) | 48.7% (active) |
| CN1OC[C@@H]2CN(C(=O)c3ccc(-c4ccccc4)cc3)[C@H](c3ccc(-c4cccc(F)c4)cc3)C[C@@H]21 | -3.6% (inactive) |
| COc1ccc(C(=O)NCC2CCCO2)cc1S(=O)(=O)NCc1ccc(Cl)cc1 (stereo not drawn) | -0.644% (inactive) |
| C=CC(=O)OCCOCCOCCOCCOC(=O)C=C | 83.3% (active) |
| CCNC(=S)NNC(=O)c1ccc2ncccc2c1 | 7.73% (inactive) |
| CC1(C)OC(=O)C2=C(CC(c3ccccc3)OC2CCc2ccccc2)O1 (stereo not drawn) | 3.89% (inactive) |
| Cc1ccc(-c2cc(C(=O)N/N=C/C=C/c3ccco3)c3ccccc3n2)cc1C | 60.7% (active) |
